Assay [1] concerns the target Paired box protein Pax-6 (Homo sapiens) (UniProt P26367). The assay is described as follows: ATG_Pax6_CIS: Attagene CIS-FACTORIAL HepG2 Assay for human Paired Box 6 (PAX6) (AID 2282956). Particulars: HepG2 CIS-FACTORIAL PAX6 reporter transcription, RNA readout; actives raise or lower the signal. The procedure, abridged: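 Fluorescent RT-PCR products separated by capillary electrophoresis report PAX6-linked promoter mRNA in HepG2 cells 24 h post-dose. Curves fitted bidirectionally, DMSO as negative control.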

Assay [2] can be described thus: ATG_PPRE_CIS: Attagene CIS-FACTORIAL HepG2 Assay for human Peroxisome Proliferator-activated Response Element (PPRE) (AID 2282958). Particulars: HepG2 PPRE cis-element reporter, Attagene transcription factor profiling; actives raise or lower the signal. The method, boiled down: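 HepG2 cells transiently transfected with multiplexed cis-element reporter units measure endogenous transcription factor activity. After 24 h compound exposure, reporter mRNA is quantified by RT-PCR, 6-FAM labeling, HpaI digestion and capillary electrophoresis; bidirectional fits are made against DMSO baseline.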

The nature of assay [3]: ATG_RORE_CIS: Attagene CIS-FACTORIAL HepG2 Assay for human RAR-related Orphan Receptor Element (RORE) (AID 2282959). To be noted: HepG2 Attagene cis-factorial RORE reporter, mRNA; actives raise or lower the signal. The procedure, abridged:
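HepG2 cells transiently transfected with multiple cis-element reporter transcription units, exposed to chemical for 24 h. Reporter mRNA quantified by RT-PCR, 6-FAM primer-extension labeling, HpaI digestion and capillary electrophoresis; bidirectional fit versus DMSO baseline.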

A short description of assay [4]: ATG_Sox_CIS: Attagene CIS-FACTORIAL HepG2 Assay for human SRY-box transcription factor (SOX) (AID 2282960). Particulars: HepG2 Attagene cis-factorial SOX reporter, mRNA; actives raise or lower the signal. The method, boiled down: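 HepG2 cells transiently transfected with cis-element-driven multiple reporter transcription units, dosed 24 h; reporter mRNA measured by RT-PCR, FAM labelling, HpaI digestion and capillary electrophoresis. Bidirectional fit versus DMSO baseline.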

The target in assay [5] is Transcription factor Sp1 (Homo sapiens) (UniProt P08047). The assay is described as follows: ATG_Sp1_CIS: Attagene CIS-FACTORIAL HepG2 Assay for human Specificity Protein 1 (Sp1) (AID 2282961). To be noted: HepG2 Sp1 cis-reporter transcription, actives raise or lower the signal. The method, boiled down: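 HepG2 cells transiently transfected with multiple reporter transcription units driven by cis-regulatory elements; Sp1-responsive reporter mRNA measured 24 h after dosing by RT-PCR and capillary electrophoresis fluorescence, fitted bidirectionally against DMSO baseline.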

The nature of assay [6]: ATG_SREBP_CIS: Attagene CIS-FACTORIAL HepG2 Assay for human Sterol Regulatory Element Binding (SREBP) (AID 2282962). Particulars: HepG2 Attagene cis-factorial SREBP reporter, mRNA; actives raise or lower the signal. The procedure, abridged:
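Endogenous factor activity is measured in HepG2 through multiplexed reporter units under cis-element control. Following a 24 h incubation, reporter transcripts are reverse-transcribed, PCR-amplified and sized by capillary electrophoresis; activity is fitted in both directions relative to DMSO.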

Assay [7] has as its target Signal transducer and activator of transcription 3 (Homo sapiens) (UniProt P40763). As to the kind of experiment: ATG_STAT3_CIS: Attagene CIS-FACTORIAL HepG2 Assay for human Signal Transducer and Activator of Transcription 3 (STAT3) (AID 2282963). Particulars: HepG2, Attagene cis-factorial STAT3 reporter transcription; actives raise or lower the signal. The method, boiled down: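 Fluorescence intensity of 6-FAM-labelled reporter fragments, separated by capillary electrophoresis after RT-PCR, gave the signal. Cells were HepG2 transfected with cis-element reporter units and treated 24 h; fitting was bidirectional relative to DMSO.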

The nature of assay [8]: ATG_TCF_b_cat_CIS: Attagene CIS-FACTORIAL HepG2 Assay for human T-Cell-Factor with beta-catenin (TCF/b-cat) (AID 2282965). Particulars: HepG2 TCF/beta-catenin cis-reporter transcription, actives raise or lower the signal. The method, boiled down: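 HepG2 cells transiently transfected with cis-promoter-driven multiplexed reporter units; reporter mRNA measured 24 h after dosing by RT-PCR, FAM labelling, HpaI digestion and capillary electrophoresis. Bidirectional fitting relative to DMSO baseline.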

The nature of assay [9]: ATG_TAL_CIS: Attagene CIS-FACTORIAL HepG2 Assay for human TAL Basal Promoter (AID 2282966).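 Further: background control endpoint measuring basal TAL promoter reporter mRNA not a specific factor.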 To be noted: HepG2 Attagene cis-factorial TAL promoter reporter; actives raise or lower the signal. The procedure, abridged: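 Basal-promoter background-control endpoint from a multiplexed HepG2 reporter panel. Cells were exposed 24 h, then reporter mRNA was read by RT-PCR/CE fluorescence and fitted in both directions relative to DMSO.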

Assay [10] can be described thus: ATG_TGFb_CIS: Attagene CIS-FACTORIAL HepG2 Assay for human Transforming Growth Factor (TGF) (AID 2282967). Particulars: HepG2 Attagene CIS TGFb reporter, mRNA transcription; actives raise or lower the signal. The method, boiled down:
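Transient MRTU transfection of HepG2 (FuGene 6). Dose 24 h. TriZol RNA, oligo(dT) RT, PCR, 6-FAM primer extension, HpaI cut, CE. Bidirectional fit, DMSO = baseline.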

Assay [11] can be described thus: ATG_VDRE_CIS: Attagene CIS-FACTORIAL HepG2 Assay for human Vitamin D Receptor Element (VDRE) (AID 2282968). Particulars: HepG2 VDRE cis-reporter transcription, actives raise or lower the signal. The procedure, abridged: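 Compounds were applied for 24 h to HepG2 cells transfected with promoter-regulated reporter units. Total RNA was reverse-transcribed, and reporter amplicons were fluorescently labelled and sized by capillary electrophoresis.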

In assay [12] the target is X-box-binding protein 1 (Homo sapiens) (UniProt P17861). As to the kind of experiment: ATG_Xbp1_CIS: Attagene CIS-FACTORIAL HepG2 Assay for human X-box Binding Protein 1 (XBP1) (AID 2282972). Particulars: HepG2 XBP1 cis-element reporter, Attagene multiplex; actives raise or lower the signal. The method, boiled down: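 Multiplexed cis-reporter readout in transfected HepG2 liver cells. Exposure lasted 24 hours. Activity in either direction was fitted against DMSO as negative control and baseline.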

A short description of assay [13]: ATG_M_19_TRANS: Attagene TRANS-FACTORIAL HepG2 Assay for M19 Transcription Factor (Internal Marker) (AID 2282974; active means hit-call score of the fitted dose curve at least 0.9, where 1 is the maximum). Particulars: HepG2 Attagene TRANS-FACTORIAL M19 internal marker reporter. The method, boiled down:
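HepG2 cells transiently transfected with multiple GAL4-UAS reporter transcription units were exposed to chemicals for 24 h. Reporter mRNA was read by RT-PCR, 6-FAM primer extension, HpaI digestion and capillary electrophoresis; gain of signal fitted relative to DMSO.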

Assay [14] in a line: ATG_TA_CIS: Attagene CIS-FACTORIAL HepG2 Assay for human TA Basal Promoter (AID 2282964). To be noted: HepG2 Attagene CIS-factorial TA basal promoter reporter; actives raise or lower the signal. The procedure, abridged: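 Read-out: fluorescent reporter-transcript fragments resolved by capillary electrophoresis after RT-PCR and HpaI digestion. Source: HepG2 cells carrying transiently transfected multi-reporter cis constructs, treated 24 h. Endpoint fitted bidirectionally relative to DMSO.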

The target of assay [15] is Nuclear receptor subfamily 1 group I member 3 (Homo sapiens) (UniProt Q14994). The assay is described as follows: ATG_CAR_TRANS: Attagene TRANS-FACTORIAL HepG2 Assay for human Constitutive Androstane Receptor (CAR) (AID 2282969; active means hit-call score of the fitted dose curve at least 0.9, where 1 is the maximum;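 further: activators raise reporter mRNA above DMSO so AC50 marks induction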). To be noted: HepG2 Attagene TRANS-FACTORIAL CAR reporter. The method, boiled down: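 Transiently transfected HepG2, multiplex TRANS reporters (CAR-Gal4 chimera driving GAL4-UAS reporter). 24 h dosing. Readout: reporter transcript by RT-PCR + capillary electrophoresis, fluorescence intensity; positive direction vs DMSO.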

Assay [16] has as its target Estrogen receptor (Homo sapiens) (UniProt P03372). As to the kind of experiment: ATG_ERa_TRANS: Attagene TRANS-FACTORIAL HepG2 Assay for human Estrogen Receptor alpha (ERa) (AID 2282970; active means hit-call score of the fitted dose curve at least 0.9, where 1 is the maximum). Particulars: HepG2 Attagene TRANS ERa GAL4 reporter, mRNA. The method, boiled down: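 Gal4-fusion ERa transactivation, measured as reporter transcript level in transiently transfected HepG2 cells. Exposure 24 h; RT-PCR plus capillary electrophoresis with fluorescence detection.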

A short description of assay [17]: ATG_GAL4_TRANS: Attagene TRANS-FACTORIAL HepG2 Assay for GAL4 (Internal Marker) (AID 2282976; active means hit-call score of the fitted dose curve at least 0.9, where 1 is the maximum). To be noted: HepG2 Attagene TRANS GAL4 internal marker reporter. The procedure, abridged: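 Background-control readout: GAL4-UAS reporter transcript in transiently transfected HepG2 cells after 24 h compound exposure. Measured by RT-PCR, 6-FAM primer extension, HpaI digest and capillary electrophoresis; gain-of-signal fit versus DMSO.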

In assay [18] the target is Estrogen-related receptor gamma (Homo sapiens) (UniProt P62508). The assay is described as follows: ATG_ERRg_TRANS: Attagene TRANS-FACTORIAL HepG2 Assay for human Estrogen-Related Receptor gamma (ERRg) (AID 2282977; active means hit-call score of the fitted dose curve at least 0.9, where 1 is the maximum;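 further: hits increase reporter signal over DMSO so potencies reflect activators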). Particulars: HepG2 Attagene TRANS reporter, ERRg transactivation. The method, boiled down:
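Induction of reporter transcripts through a chimeric NR-Gal4 protein is quantified in transfected human HepG2 liver cells after 24 h chemical exposure, using RT-PCR with capillary electrophoresis detection and DMSO as baseline.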

Consider eight compounds from PubChem BioAssay (EPA / NIEHS).

Results filed as inconclusive are left out. The source made the active and inactive calls. How the source made its calls, unless noted: active means hit-call score of the fitted dose curve at least 0.9, where 1 is the maximum; inactive means score below 0.9.

X-box-binding protein 1 (Homo sapiens), sequence (P17861 whole entry, looked up): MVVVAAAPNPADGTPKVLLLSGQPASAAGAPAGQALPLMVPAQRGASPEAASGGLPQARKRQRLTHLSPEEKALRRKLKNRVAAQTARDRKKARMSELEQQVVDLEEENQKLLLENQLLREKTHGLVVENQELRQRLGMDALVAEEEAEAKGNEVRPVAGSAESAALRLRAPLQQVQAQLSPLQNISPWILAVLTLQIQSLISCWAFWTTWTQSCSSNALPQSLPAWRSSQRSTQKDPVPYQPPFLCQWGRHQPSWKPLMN
Paired box protein Pax-6 (Homo sapiens), sequence (P26367 whole entry, looked up): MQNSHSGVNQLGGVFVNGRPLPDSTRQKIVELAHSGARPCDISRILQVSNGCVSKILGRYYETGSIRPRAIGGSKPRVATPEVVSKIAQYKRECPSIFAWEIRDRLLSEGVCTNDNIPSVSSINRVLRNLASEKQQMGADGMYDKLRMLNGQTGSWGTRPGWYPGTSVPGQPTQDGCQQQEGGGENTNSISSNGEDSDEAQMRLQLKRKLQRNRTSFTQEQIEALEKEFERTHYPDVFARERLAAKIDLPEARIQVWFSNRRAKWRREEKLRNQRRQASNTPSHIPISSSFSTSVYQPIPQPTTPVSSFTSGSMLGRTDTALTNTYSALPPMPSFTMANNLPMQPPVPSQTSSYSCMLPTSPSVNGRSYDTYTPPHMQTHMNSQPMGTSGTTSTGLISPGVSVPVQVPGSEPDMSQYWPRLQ
Signal transducer and activator of transcription 3 (Homo sapiens), sequence (P40763 whole entry, looked up, the tested form may be a part): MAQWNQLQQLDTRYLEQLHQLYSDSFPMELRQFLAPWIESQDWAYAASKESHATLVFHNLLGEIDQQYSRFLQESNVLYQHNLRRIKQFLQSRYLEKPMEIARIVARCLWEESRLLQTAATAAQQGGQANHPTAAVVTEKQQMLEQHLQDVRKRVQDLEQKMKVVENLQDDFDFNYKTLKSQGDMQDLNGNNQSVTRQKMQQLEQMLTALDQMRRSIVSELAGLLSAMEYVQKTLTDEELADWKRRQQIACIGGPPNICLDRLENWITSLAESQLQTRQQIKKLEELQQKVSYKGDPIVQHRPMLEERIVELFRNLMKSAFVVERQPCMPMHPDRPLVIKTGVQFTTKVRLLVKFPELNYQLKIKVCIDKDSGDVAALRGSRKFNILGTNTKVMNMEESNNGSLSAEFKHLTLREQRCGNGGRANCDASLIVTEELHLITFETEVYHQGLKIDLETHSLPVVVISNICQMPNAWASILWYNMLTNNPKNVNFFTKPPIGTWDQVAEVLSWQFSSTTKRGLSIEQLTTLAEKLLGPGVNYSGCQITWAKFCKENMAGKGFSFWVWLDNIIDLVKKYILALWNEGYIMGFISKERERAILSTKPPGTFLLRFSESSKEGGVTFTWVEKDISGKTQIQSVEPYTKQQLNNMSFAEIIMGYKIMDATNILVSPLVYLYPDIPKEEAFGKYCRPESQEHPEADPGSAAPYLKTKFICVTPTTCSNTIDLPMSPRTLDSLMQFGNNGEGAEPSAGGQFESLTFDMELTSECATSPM
Transcription factor Sp1 (Homo sapiens), sequence (P08047 whole entry, looked up): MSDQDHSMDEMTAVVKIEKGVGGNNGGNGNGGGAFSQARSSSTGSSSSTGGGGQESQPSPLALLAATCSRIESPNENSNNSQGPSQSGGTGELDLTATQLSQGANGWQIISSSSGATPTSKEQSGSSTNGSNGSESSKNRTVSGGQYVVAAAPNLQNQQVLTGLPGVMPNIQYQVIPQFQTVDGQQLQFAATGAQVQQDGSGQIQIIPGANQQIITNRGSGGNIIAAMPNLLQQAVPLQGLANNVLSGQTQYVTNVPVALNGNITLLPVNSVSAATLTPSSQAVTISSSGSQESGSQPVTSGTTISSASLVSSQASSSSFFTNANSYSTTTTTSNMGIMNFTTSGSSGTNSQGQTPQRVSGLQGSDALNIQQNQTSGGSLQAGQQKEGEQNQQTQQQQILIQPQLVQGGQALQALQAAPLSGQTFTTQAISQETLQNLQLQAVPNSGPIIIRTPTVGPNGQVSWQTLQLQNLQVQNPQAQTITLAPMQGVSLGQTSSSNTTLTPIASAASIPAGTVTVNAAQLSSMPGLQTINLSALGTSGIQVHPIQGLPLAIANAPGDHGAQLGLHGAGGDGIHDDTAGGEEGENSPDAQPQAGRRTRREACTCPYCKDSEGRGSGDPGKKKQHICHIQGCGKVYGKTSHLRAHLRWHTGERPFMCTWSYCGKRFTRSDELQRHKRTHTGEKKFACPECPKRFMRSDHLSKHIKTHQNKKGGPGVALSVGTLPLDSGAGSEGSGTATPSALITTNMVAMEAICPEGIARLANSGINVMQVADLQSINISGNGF
Nuclear receptor subfamily 1 group I member 3 (Homo sapiens), sequence (Q14994 whole entry, looked up, the tested form may be a part): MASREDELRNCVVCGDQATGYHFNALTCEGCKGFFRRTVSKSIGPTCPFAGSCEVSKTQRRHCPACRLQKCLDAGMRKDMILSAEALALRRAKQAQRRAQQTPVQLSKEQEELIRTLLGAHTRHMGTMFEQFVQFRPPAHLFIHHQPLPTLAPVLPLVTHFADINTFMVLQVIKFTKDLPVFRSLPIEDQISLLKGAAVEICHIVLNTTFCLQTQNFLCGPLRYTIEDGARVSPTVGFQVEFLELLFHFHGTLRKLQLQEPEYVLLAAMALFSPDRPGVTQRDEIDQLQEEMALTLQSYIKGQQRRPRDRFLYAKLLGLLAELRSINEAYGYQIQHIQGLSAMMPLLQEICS
Estrogen receptor (Homo sapiens), sequence (P03372 whole entry, looked up, the tested form may be a part): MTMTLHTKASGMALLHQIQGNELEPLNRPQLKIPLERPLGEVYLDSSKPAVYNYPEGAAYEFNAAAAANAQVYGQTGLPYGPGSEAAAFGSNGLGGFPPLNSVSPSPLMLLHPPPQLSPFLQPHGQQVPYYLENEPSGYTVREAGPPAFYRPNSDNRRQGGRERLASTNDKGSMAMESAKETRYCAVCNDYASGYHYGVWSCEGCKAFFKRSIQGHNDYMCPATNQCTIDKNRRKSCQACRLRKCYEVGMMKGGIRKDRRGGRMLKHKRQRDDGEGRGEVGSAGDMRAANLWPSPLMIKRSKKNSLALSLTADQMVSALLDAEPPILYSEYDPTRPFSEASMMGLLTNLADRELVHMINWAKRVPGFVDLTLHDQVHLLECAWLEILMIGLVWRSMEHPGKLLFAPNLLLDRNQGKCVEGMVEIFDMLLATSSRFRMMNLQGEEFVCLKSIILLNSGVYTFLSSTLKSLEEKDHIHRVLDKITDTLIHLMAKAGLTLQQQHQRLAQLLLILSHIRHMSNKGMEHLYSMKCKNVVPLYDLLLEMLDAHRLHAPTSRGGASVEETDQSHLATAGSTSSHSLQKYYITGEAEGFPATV
Estrogen-related receptor gamma (Homo sapiens), sequence (P62508 whole entry, looked up, the tested form may be a part): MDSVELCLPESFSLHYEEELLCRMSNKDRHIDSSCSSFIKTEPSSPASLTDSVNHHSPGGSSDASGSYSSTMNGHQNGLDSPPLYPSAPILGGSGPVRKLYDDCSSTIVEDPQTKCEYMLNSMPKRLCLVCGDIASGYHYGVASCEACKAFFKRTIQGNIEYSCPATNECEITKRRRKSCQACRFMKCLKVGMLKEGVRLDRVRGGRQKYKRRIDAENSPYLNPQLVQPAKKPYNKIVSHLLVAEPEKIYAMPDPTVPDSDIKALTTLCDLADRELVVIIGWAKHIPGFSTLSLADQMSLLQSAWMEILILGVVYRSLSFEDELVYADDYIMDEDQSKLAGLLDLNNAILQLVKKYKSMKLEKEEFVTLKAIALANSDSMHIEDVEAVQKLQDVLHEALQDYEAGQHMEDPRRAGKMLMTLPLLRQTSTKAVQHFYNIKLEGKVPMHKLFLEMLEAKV

As to `CCC(=O)OCc1ccccc1`, the compound was called inactive in [1], in [2], in assay [3], in assay [4], in [5] and in assay [6]. Also, the result in [7], in assay [8], in assay [9], in assay [10], in [11] and in [12] was inactive. For the same compound, in assay [13], the call was inactive.
On to `O=C(O)CCCCC1CCSS1` (stereo unspecified), for which the compound was called inactive in [1], in assay [2], in [4], in assay [5], in assay [6] and in assay [7]. Further, the outcome in [14], in assay [8], in assay [9], in assay [10], in [11] and in [12] was inactive.
As to `CC(C)(C)NC(N)=O`, the compound was called inactive in assay [1], in assay [2], in assay [3], in assay [4], in assay [6] and in assay [7]. Besides, the compound was classed as inactive in assay [8], in assay [9], in assay [10], in assay [11], in assay [15] and in assay [16]. Moreover, the compound was called inactive in assay [17].
Turning to `O=S(=O)(O)NC1CCCCC1`, the call in assay [1], in assay [4], in assay [5], in assay [6], in [7] and in assay [14] was inactive. In addition, the compound was called inactive in assay [8], in assay [9], in assay [10], in assay [11] and in assay [13].
On to `C=C(C)C(=O)OCCOC(=O)CC(C)=O`, for which the outcome in assay [1], in assay [2], in [4], in [5], in assay [6] and in assay [7] was inactive. The result in assay [14], in assay [8], in assay [9], in [10], in [11] and in assay [13] was inactive. In addition, the outcome in assay [17] was inactive.
As to `CC(c1cc2ccccc2s1)N(O)C(N)=O` (stereo unspecified), the compound was called inactive in [1], in assay [4], in [5], in assay [6], in [7] and in assay [14]. Also, the compound was classed as inactive in assay [8], in assay [9], in assay [10], in assay [11], in assay [16] and in assay [12]. Further, the compound was called inactive in assay [13].
As for `CCOC(=O)c1ccccc1OC`, the compound was classed as inactive in assay [1], in [2], in assay [4], in assay [5], in assay [6] and in [7]. Also, the compound was called inactive in assay [14], in [8], in assay [9], in assay [10], in [11] and in assay [15]. Also, the compound was classed as inactive in assay [12] and in assay [18].
As for `C=CC(C)(O)CCC=C(C)CCC=C(C)C` (stereo unspecified), the AC50 in [1] is 134 µM (active); in [4] it was 148 µM (active); in assay [5], 161 µM (active); in assay [6] it was 114 µM (active); in assay [7] it was 100 µM (active); in assay [14] it was 146 µM (active). The AC50 in assay [9] is 166 µM (active); in assay [10], 187 µM (active); in [12], 120 µM (active). In addition, the result in assay [2], in [3] and in assay [8] was inactive.
